# Entries with a potency or affinity are not part of this list. Activity calls are given as the source filed them.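 How the source made its calls: active means CTGF level falls with dose and the fitted half-maximal dose is at most twice the top valid dose; inconclusive means flat fit with 30 to 70% drop, or a poor fit; inactive means the rest.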
# Assay: CTGF mRNA reduction in DLD1 cells – cell-based, DLD1 colon cancer, RT-qPCR, cherry-pick, dose response (AID 1053122)
# Settings: DLD1 CTGF mRNA (YAP1 pathway), 24 h; series mostly up to 26 µM; CTGF expression fold change (lower = inhibition): at the top concentration
row,SMILES,CTGF expression fold change (lower = inhibition)
1,COc1cccc(-c2ccc([C@@H]3[C@@H](CO)N4CCCCN(C(=O)Cc5ccncc5)C[C@H]34)cc2)c1,0.988 unspecified (inactive)
2,O=C(Cc1ccncc1)N1CCCCN2[C@H](CO)[C@H](c3ccc(C#Cc4ccccc4F)cc3)[C@H]2C1,1.23 unspecified (inactive)
3,O=C(Cc1ccncc1)N1CCCCN2[C@H](C1)[C@@H](c1ccc(C#Cc3ccccc3F)cc1)[C@@H]2CO,0.741 unspecified (inactive)
4,COc1cccc(-c2ccc([C@@H]3[C@H]4CN(C(=O)Cc5ccncc5)CCCCN4[C@H]3CO)cc2)c1,1.38 unspecified (inactive)
5,O=C(Cc1ccncc1)N1CCCCN2[C@H](CO)[C@@H](c3ccc(C#Cc4ccccc4F)cc3)[C@@H]2C1,0.409 unspecified (inactive)
6,COc1cccc(-c2ccc([C@@H]3[C@H](CO)N4CCCCN(C(=O)Cc5ccncc5)C[C@@H]34)cc2)c1,0.779 unspecified (inactive)
7,O=C(Cc1ccncc1)N1CCCCN2[C@H](CO)[C@@H](c3ccc(C#Cc4ccccc4F)cc3)[C@H]2C1,0.661 unspecified (inactive)
8,COc1cccc(-c2ccc([C@H]3[C@@H](CO)N4CCCCN(C(=O)Cc5ccncc5)C[C@@H]34)cc2)c1,0.966 unspecified (inactive)
9,COc1cccc(-c2ccc([C@H]3[C@H](CO)N4CCCCN(C(=O)Cc5ccncc5)C[C@@H]34)cc2)c1,0.94 unspecified (inactive)
10,COc1cccc(-c2ccc([C@H]3[C@@H](CO)N4CCCCN(C(=O)Cc5ccncc5)C[C@H]34)cc2)c1,1.61 unspecified (inactive)
11,O=C(Cc1ccncc1)N1CCCCN2[C@@H](CO)[C@@H](c3ccc(C#Cc4ccccc4F)cc3)[C@@H]2C1,0.834 unspecified [at 23.5 µM] (inactive)
12,COc1cccc(-c2ccc([C@@H]3[C@@H](CO)N4CCCCN(C(=O)Cc5ccncc5)C[C@@H]34)cc2)c1,0.867 unspecified (inactive)

# — PubChem BioAssay AID1053122 (Broad Institute, 2014)
